Reference: PubChem BioAssay (NCI)
About 83,000 compounds went through this panel and 20% of them were active in at least one assay; those are over-represented in the sample as a whole.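 Each cell line was grown in a 96-well plate and treated with one concentration of compound for 48 hours. Values below 10 were considered active.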 Values without a mark were called inactive. Active and inactive are the calls of the source.

Experiments:
Experiment in all cases: NCI-60 one-dose screen, 48 h (100 = growth as untreated, 0 = no growth, -100 = all killed)
Details in all cases: 10 µM unless noted
SR leukemia = tested on: SR leukemia
RPMI-8226 leukemia = tested on: RPMI-8226 leukemia
OVCAR-8 ovarian = tested on: OVCAR-8 ovarian
OVCAR-5 ovarian = tested on: OVCAR-5 ovarian
OVCAR-4 ovarian = tested on: OVCAR-4 ovarian
SK-OV-3 ovarian = tested on: SK-OV-3 ovarian
OVCAR-3 ovarian = tested on: OVCAR-3 ovarian
HS 578T breast = tested on: HS 578T breast
IGROV1 ovarian = tested on: IGROV1 ovarian
NCI/ADR-RES ovarian = tested on: NCI/ADR-RES ovarian

SMILES | growth (SR leukemia) | growth (RPMI-8226 leukemia) | growth (OVCAR-8 ovarian) | growth (OVCAR-5 ovarian) | growth (OVCAR-4 ovarian) | growth (SK-OV-3 ovarian) | growth (OVCAR-3 ovarian) | growth (HS 578T breast) | growth (IGROV1 ovarian) | growth (NCI/ADR-RES ovarian)
CC(=O)NC(CCc1ccc(Cl)c(Cl)c1)c1cccc(O)c(=O)c1 (stereo not drawn) | 6.21% (active) | 13.9% | 13.9% | 47% | 24.5% | 12.7% | 20.1% | 54.1% |  | 
CCOC(C=O)OCC | 89.9% | 99.1% | 102% | 102% | 114% | 106% | 109% |  | 108% | 107%
BrCc1cccc(C[P+](c2ccccc2)(c2ccccc2)c2ccccc2)c1 | 50.3% | 22.6% | 29.2% | 81.2% | 36.8% | 90.2% | 14.2% |  | 38.8% | 111%
C/C(Cc1ccccc1)=N\O | 101% | 83.3% | 107% | 107% | 117% | 128% | 105% |  |  | 107%
O=Cc1ccc(F)cc1 | 111% | 105% | 103% | 102% | 106% | 109% | 111% |  | 95.2% | 107%
COC(CCCl)c1ccc(Cl)cc1 (stereo not drawn) | 90.2% | 100% | 96.9% | 96.2% | 108% | 106% | 109% |  | 100% | 98.6%
O=C(OCC1CCCO1)c1ccc([N+](=O)[O-])cc1 (stereo not drawn) | 116% | 103% | 99.2% | 109% | 117% | 97.9% | 111% |  | 101% | 103%
CC(=O)NNC(=S)N/C=C/c1c(C)ccc([N+](=O)[O-])c1[N+](=O)[O-] | 92.9% | 103% | 102% | 99.3% | 106% | 105% | 103% |  | 109% | 97.9%
CSCCC(NC(=O)C(Cl)Cl)C(=O)O (stereo not drawn) | 91.5% | 101% | 96.7% | 94.7% | 115% | 85.6% | 106% |  | 105% | 106%
CC(=O)NC(CCC(=O)c1ccccc1)C(=O)O (stereo not drawn) | 16.6% | 91.4% | 101% | 98.3% | 100% | 87.5% | 107% |  | 104% | 106%
COc1ccc(Br)c(C=O)c1 | 8.35% (active) | 22.2% | 69.1% | 93.1% | 88.5% | 103% | 74.2% |  | 92.3% | 51.6%
CC(=O)OC(C)c1cccc(C#N)c1 (stereo not drawn) | 104% | 102% | 103% | 104% | 109% | 93.8% | 111% |  | 115% | 106%
Cc1ccc(S(=O)(=O)NC(=O)NCCSSCCNC(=O)NS(=O)(=O)c2ccc(C)cc2)cc1 | 107% | 99.8% | 106% | 93.6% | 112% | 116% | 109% |  | 101% | 111%
O=S(=O)(O)c1ccc(O)c(C2CCCCC2)c1 | 98.3% | 105% | 102% | 103% | 94.4% | 97.1% | 113% |  | 107% | 118%
OCCc1ccc(Cl)cc1 | 94.6% | 101% | 98.7% | 97.8% | 103% | 100% | 105% |  | 104% | 107%
CNc1ccccc1C(N)=O | 109% | 110% | 103% | 117% | 109% | 107% | 114% |  | 100% | 97.9%
O=[N+]([O-])c1ccc(-c2nc(N(CCO)CCO)c3ccccc3n2)o1 | 2.69% (active) | 4.26% (active) | 1.65% (active) | -5.6% (active) | -25.7% (active) | -4.36% (active) | -34.3% (active) | -41.8% (active) |  | 5.04% (active)

SMILES | growth (SR leukemia) | growth (RPMI-8226 leukemia) | growth (OVCAR-8 ovarian) | growth (OVCAR-5 ovarian) | growth (OVCAR-4 ovarian) | growth (SK-OV-3 ovarian) | growth (OVCAR-3 ovarian) | growth (HS 578T breast) | growth (IGROV1 ovarian) | growth (NCI/ADR-RES ovarian)
CCOC(=O)c1c(C)[nH]c(C)c1C=O | 84.4% | 89.7% | 94.5% | 96.4% | 107% | 94% | 112% |  | 103% | 107%
OCc1cccnc1 | 95.1% | 102% | 95.2% | 99.6% | 115% | 107% | 114% | 97.2% |  | 115%
Cc1nc(C)c(C(=O)O)cc1C(=O)O | 100% | 106% | 115% | 97.5% | 122% | 104% |  | 124% | 124% | 107%
C=C(OC(C)=O)c1ccccc1 | 80.7% | 70.3% | 101% | 106% | 115% |  | 112% | 90.7% | 113% | 109%
COc1cccc(N=CNc2cccc(OC)c2)c1 | 93.6% | 92% | 104% | 103% |  | 103% | 102% | 105% | 96.7% | 91.4%
CCCCOC(=O)c1ccc(NC(=O)CCl)cc1 | -30.8% (active) | 19.5% | 42.2% | 101% | -53% (active) |  | -83.5% (active) | 79.9% | -49.5% (active) | 65.2%
CC1(c2ccccc2)CO1 (stereo not drawn) | 104% | 103% | 102% | 97.5% |  | 107% | 114% | 97.4% | 100% | 113%
Cc1ccc[n+](CCC(N)=O)c1 | 59.8% | 102% | 103% | 93.8% | 87.4% |  | 111% | 87.3% | 98.7% | 97.4%
Cc1[nH]c(=S)[nH]c(=O)c1C | 97.9% | 115% | 89.8% | 101% |  | 106% | 118% | 123% | 104% | 105%
Cc1c(-c2ccc(C3CCCCC3)cc2)nc2ccc(F)cc2c1C(=O)O | 7.53% (active) | 56.1% | 37.6% | 76.7% | 84.2% |  | 41% | 75.3% | 29.7% | 45.7%
CC(=O)C1C(=O)C(=O)N(c2cccc([N+](=O)[O-])c2)C1=O (stereo not drawn) | 95.6% | 107% | 106% | 113% | 103% |  | 117% | 93.8% | 109% | 113%
CN(C)c1ncnc2c1cnn2C | 109% | 89% | 94.7% | 97.5% | 102% |  | 104% | 99.1% |  | 99.9%
C=CC1=NC(C)(C)CC(C)O1 (stereo not drawn) | 113% | 105% | 113% | 104% | 98.6% |  | 113% | 107% |  | 112%
Nc1nc(Cl)cc(Cl)n1 | 93.6% | 114% | 112% | 103% | 112% |  | 111% | 113% | 100% | 95.8%
CCOP(=O)(OCC)/C(=C\N1C(=O)CC(=O)NC1=S)C(=O)OC | 96.7% | 101% | 97.6% | 98.7% | 94.3% |  | 114% | 98.4% | 103% | 104%
Nc1ccc2ccccc2c1-c1c(N)ccc2ccccc12 | 4.26% (active) | 24.9% | 44% | 57.1% | 66% |  | 5.64% (active) | 35.6% | 45.8% | 16.5%
